Compounds with a hit are over-represented: about 2.4% of the library has one in this group of screens.
D2 PAM-1 – positive allosteric modulators of human D2 dopamine receptor; HEK293 T-REx D2, calcium flux, EC20 dopamine potentiation; potentiation, % at 10 µM; actives 0.34% (n = 340,000); AID 485347;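 active means potentiation over 3 SD above the plate norm, cut at about 30% in these data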; further: 0% is about no effect
Target sequence (P14416 whole entry, looked up): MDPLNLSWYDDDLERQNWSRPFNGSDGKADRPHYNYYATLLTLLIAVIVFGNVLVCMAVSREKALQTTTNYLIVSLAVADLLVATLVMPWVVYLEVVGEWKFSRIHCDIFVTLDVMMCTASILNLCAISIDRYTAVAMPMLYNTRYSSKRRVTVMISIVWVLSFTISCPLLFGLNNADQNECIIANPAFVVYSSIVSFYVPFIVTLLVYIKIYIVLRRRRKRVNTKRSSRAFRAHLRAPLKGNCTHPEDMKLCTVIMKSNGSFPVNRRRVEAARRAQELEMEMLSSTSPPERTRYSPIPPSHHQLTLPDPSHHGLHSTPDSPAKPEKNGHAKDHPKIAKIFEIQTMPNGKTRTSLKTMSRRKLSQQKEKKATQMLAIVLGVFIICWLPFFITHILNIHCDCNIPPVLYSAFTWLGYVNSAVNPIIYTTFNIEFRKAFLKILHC
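Potentiation of an EC20 dopamine calcium response measured kinetically over 180 s, after a preceding 180 s compound-only read flagging agonists. Cells: inducible Hek293 Trex D2 line, 4000/well, cultured overnight at 30 C before dye loading.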
D2 antag – antagonizes the human D2 dopamine receptor; P14416; HEK293 TREx D2 cells, calcium flux, dopamine EC80; inhibition, % at 10 µM; actives 2% (n = 340,000); AID 485344; in the data active means inhibition above about 30%; inactive means below that, where a call was filed; further: 0% is about no effect
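Measurement of antagonist activity uses fluorescent calcium dye in inducible HEK293 T-REx D2 cells: 10 s baseline, compound addition with 180 s read, EC80 dopamine addition with a further 180 s read.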
D2 ag-1 – D2 dopamine receptor (human) agonism. P14416. HEK293 T-REx D2 cells, calcium flux agonist mode. activation, % at 2 µM. actives 0.53% (n = 340,000);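 active means activation over 3 SD above normal in the single-dose calcium agonist read, cut at about 30% in these data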; further: 0% is about no effect
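Tetracycline-induced HEK293 T-REx cells with force-coupled D2 receptor, plated overnight at 30 C, loaded with no-wash calcium dye. After a 10 s baseline, compound was pin-added and calcium flux read kinetically for 180 s; calcium rises flagged agonists.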
D2 PAM-2 – potentiates the human D2 dopamine receptor allosterically | P14416 | DiscoveRx D2 beta-arrestin cells, luminescence, 90 min; 100% = 57 uM dopamine signal | potentiation, % (test concentration not listed) | actives 0.23% (n = 360,000) | AID 624464; in the data active means potentiation above about 50%; inconclusive means mostly about 30% to 49%
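PathHunter D2 cells, attached overnight at 37 deg C, received compound in DMSO plus dopamine at EC20 (50 nM final) for 90 min at 37 deg C. Beta-arrestin recruitment was read as luminescence after 1 h with detection reagent at ambient temperature.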
D2 ag-2 – agonists of human D2 dopamine receptor (beta-arrestin); P14416; DiscoveRx PathHunter D2 beta-arrestin, luminescence, 90 min; 100% = 57 uM dopamine signal; activation, % (concentration not given with the values); actives 0.084% (n = 360,000); AID 624465; in the data active means activation above about 40%; inconclusive means between about 15% and that limit
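Agonist mode: compounds alone added to overnight-plated D2 PathHunter cells for 90 min at 37 C, with 57 uM final dopamine (EC100) defining full response. Beta-arrestin recruitment detected by chemiluminescent reagent, read after 1 h at ambient temperature.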
An asterisk follows results filed as active; ! = a repeat was not active.

For O=C(CN1CCN(c2ccccn2)CC1)Nc1cccc(C(F)(F)F)c1 the results were D2 PAM-1 -31.5, D2 antag 48.2*, D2 ag-1 24.2, D2 PAM-2 -9.6 and D2 ag-2 2.2.
CC(=O)c1ccc(NC(=O)c2ccc3nc(-c4ccco4)c(-c4ccco4)nc3c2)cc1 was read as D2 PAM-2 76.1* and D2 ag-2 13.0.
`S=c1[nH]c(-c2ccccc2)cn1/N=C/c1ccc(Br)cc1` gave D2 PAM-1 -25.0, D2 antag 36.5*, D2 ag-1 0.3, D2 PAM-2 -18.5 and D2 ag-2 -1.0.
`CN1CCN(C(=O)C2=C[C@H](c3coc4ccccc4c3=O)C[C@H](OCCCCO)O2)CC1` gave D2 PAM-1 1.4, D2 antag -0.3, D2 ag-1 -0.1, D2 PAM-2 -8.3 and D2 ag-2 -1.3.
`COc1ccc(N2CCN(CCCNC(=O)c3cc4sccc4n3C)CC2)cc1` gave D2 PAM-1 -27.1, D2 antag 40.3*, D2 ag-1 38.1*, D2 PAM-2 -21.7 and D2 ag-2 4.4.
Screening CCC(C)NC(=O)Cn1cc(S(=O)(=O)N2CCCC2)c(S(=O)(=O)N2CCCC2)c1 (stereo unspecified) returned D2 PAM-1 -3.2, D2 antag 9.0, D2 ag-1 -0.6, D2 PAM-2 1.3 and D2 ag-2 -5.4.
Cc1cc(C)c2c(c1)[C@@H]1C=CC[C@@H]1[C@H](c1ccc(S(=O)(=O)N3CCOCC3)cc1)N2 was read as D2 PAM-1 2.0, D2 antag 35.0*, D2 ag-1 -0.2, D2 PAM-2 -4.6 and D2 ag-2 -1.6.
`CCN1C(=O)CCCc2ccccc21` gave D2 PAM-1 6.3, D2 antag 8.3, D2 ag-1 -0.1, D2 PAM-2 -4.1 and D2 ag-2 1.2.
`COc1cccc(CN(Cc2ccccc2F)S(=O)(=O)c2ccc(S(=O)(=O)NCc3ccccc3)cc2)c1` gave D2 PAM-1 4.2, D2 antag 43.0*, D2 ag-1 1.6, D2 PAM-2 -7.7 and D2 ag-2 2.8.
Screening COc1ccc(CNC(=O)CN(C(=O)c2snc(C(N)=O)c2N)c2ccc(OC)c(OC)c2)cc1 returned D2 PAM-1 -4.8, D2 antag 31.5*, D2 ag-1 -0.2, D2 PAM-2 2.1 and D2 ag-2 3.3.
`CC(=O)c1cccc(NC(=O)c2ccc(C)c(S(=O)(=O)N3CCOCC3)c2)c1` gave D2 PAM-1 9.0, D2 antag 49.8*, D2 ag-1 1.0, D2 PAM-2 -3.1 and D2 ag-2 -1.0.
Screening Cc1nc2n(c(=O)c1CCN1CCC(c3noc4cc(F)ccc34)CC1)CCCC2 returned D2 antag 86.3*.
`O=C(CN(CCN1CCOCC1)C(=O)Cn1nnc(-c2ccc(F)cc2)n1)NC1CCCCC1` gave D2 PAM-1 6.0, D2 antag 70.6*, D2 ag-1 0.7, D2 PAM-2 -6.2 and D2 ag-2 -4.0.
For Cc1cccc(NC(=O)c2ccc(F)c(S(=O)(=O)NCc3ccc4c(c3)OCO4)c2)c1 the results were D2 PAM-1 -10.3 and D2 ag-1 0.6.
`Cc1nc2ccc(NC(=O)COc3ccccc3)cc2s1` gave D2 PAM-1 -0.5, D2 antag 3.2, D2 ag-1 0.9, D2 PAM-2 -5.4 and D2 ag-2 1.1.
`COc1ccccc1N1CCN(c2nc3ccccc3n3cnnc23)CC1` gave D2 PAM-1 1.9 and D2 ag-1 0.2.
Cn1c(CN2CCCC2)nc2cc(NS(=O)(=O)c3ccc(Cl)cc3)ccc21 was read as D2 PAM-1 -16.7, D2 antag 68.6*, D2 ag-1 2.9, D2 PAM-2 -47.4 and D2 ag-2 -2.9.
For COc1ccc(-n2c(O)c(/C=N/NS(=O)(=O)c3cc(C)ccc3C)c3ccccc3c2=O)cc1OC the results were D2 PAM-1 0.1, D2 antag 27.0, D2 ag-1 41.4*, D2 PAM-2 -13.8 and D2 ag-2 -1.9.
`CC(=O)C1CCC2C3CCC4=CC(=O)CCC4(C)C3(Br)C(=O)CC12C` (stereo unspecified) gave D2 PAM-2 61.3* and D2 ag-2 10.6.
CCC(C)(C)NC(=O)c1ccc2c(c1)S(=O)(=O)c1ccccc1C2=O was read as D2 PAM-1 16.7, D2 antag -13.7, D2 ag-1 0.0, D2 PAM-2 71.1* and D2 ag-2 -0.9.
For COCCSc1ccccc1C(=O)N1CCCC(C)C1 (stereo unspecified) the results were D2 PAM-1 8.1, D2 antag 3.1, D2 ag-1 -0.1, D2 PAM-2 -3.5 and D2 ag-2 -3.0.
COc1ccc(NC(=O)CC2SC(=O)NC2=O)cc1 (stereo unspecified) was read as D2 PAM-1 36.5*, D2 antag -12.2, D2 ag-1 0.1, D2 PAM-2 -17.6 and D2 ag-2 -8.1.
`COc1cccc(CNC(=O)c2ccc(NC(=O)N3CC(C)Sc4ccccc43)cc2)c1` (stereo unspecified) gave D2 PAM-1 5.5 and D2 ag-1 0.4.
`COc1ccc(-c2noc(CN(C(=O)COc3cc(C)c(Br)c(C)c3)C(C)C)n2)cc1` gave D2 PAM-1 0.5 and D2 ag-1 -1.0.
For Cc1nc2sccn2c(=O)c1CCN1CCC(=C(c2ccccc2)c2ccc(F)cc2)CC1 the results were D2 PAM-1 -25.1, D2 antag 73.5* and D2 ag-1 2.0.
CCn1cc(-c2nnnn2-c2ccc(Cl)cc2)c(=O)c2ccccc21 was read as D2 PAM-1 37.8*, D2 antag -13.1, D2 ag-1 0.1, D2 PAM-2 4.8 and D2 ag-2 1.4.
For CCOc1cccc(CN2CCCC(N3CCN(c4cccc(Cl)c4)CC3)C2)c1O (stereo unspecified) the results were D2 PAM-1 -9.0, D2 antag 36.6*, D2 ag-1 8.0, D2 PAM-2 -21.2 and D2 ag-2 -2.3.
CCOc1cccc(C(=O)Nc2nc3c(s2)CC(C(C)(C)C)CC3)c1 (stereo unspecified) was read as D2 ag-1 -1.6.
`O=C(Nc1sc2c(c1C(=O)O)CCC2)c1ccco1` gave D2 PAM-1 4.5, D2 antag 3.8, D2 ag-1 0.5, D2 PAM-2 -1.3 and D2 ag-2 1.4.
For Cc1c(Cl)cccc1NC(=O)CCS(=O)(=O)c1ccc2c(c1)CC(C)N2C(=O)C1CC1 (stereo unspecified) the results were D2 PAM-1 -0.4 and D2 ag-1 -1.3.
Screening COc1ccc(C(CNC(=O)c2oc3ccc(Br)cc3c2C)N2CCCCC2)cc1 (stereo unspecified) returned D2 PAM-1 -14.2, D2 antag -25.3, D2 ag-1 0.0, D2 PAM-2 -32.3 and D2 ag-2 3.8.
Cc1ccc(-n2nc3c(=O)n(C(C)C(=O)NCc4ccc(OC(C)C)cc4)nc(C)c3c2C)cc1 (stereo unspecified) was read as D2 PAM-1 3.4.
For COCCn1c(SCC(=O)c2c(N)n(C3CC3)c(=O)[nH]c2=O)nnc1-c1ccc(Cl)cc1 the results were D2 PAM-1 -0.7, D2 antag 10.9, D2 ag-1 -0.1, D2 PAM-2 -4.3 and D2 ag-2 40.4*.

Compound activity: PubChem, National Center for Advancing Translational Sciences (NCATS)
